DAX1 inh-1: DAX1 (NR0B1) inhibition, primary screen; HEK293T StAR-luciferase reporter, SF-1/DAX-1 repression relief; inhibition, % at 6.8 µM; 370,000 compounds, 1.1% hits;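 active = inhibition above the mean over all tested compounds plus 3 SD, cut at about 3.6% in these data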;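 note: 0% = DAX-1 cells with DMSO and 100% = cells lacking DAX-1 with DMSO; higher inhibition means more luminescence from relief of DAX-1 repression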
DAX1 inh-2: inhibits human nuclear receptor DAX1; P51843; HEK293 Gal4-DAX1 luciferase reporter, luminescence; inhibition, % at 6.75 µM; 340,000 compounds, 0.99% hits;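 active = inhibition above the mean over all tested compounds plus 3 SD, cut at about 4.2% in these data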;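 note: 0% = DAX1-transfected cells with DMSO and 100% = empty-vector control cells with DMSO; inhibition shows as a rise in luminescence from relieved DAX1 repression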
Target sequence (P51843 207-470 limits assumed): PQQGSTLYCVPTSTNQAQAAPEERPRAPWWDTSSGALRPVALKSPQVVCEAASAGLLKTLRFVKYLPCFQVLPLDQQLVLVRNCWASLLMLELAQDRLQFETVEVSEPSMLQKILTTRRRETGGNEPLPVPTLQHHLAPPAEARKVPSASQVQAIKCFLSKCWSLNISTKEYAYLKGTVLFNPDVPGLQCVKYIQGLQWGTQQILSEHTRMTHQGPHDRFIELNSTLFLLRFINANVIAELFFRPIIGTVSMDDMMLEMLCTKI
ssDAF12 agonist: activators of S. stercoralis DAF-12 nuclear receptor | HEK293 ssDAF-12/GRIP1 lit1-tk-luc reporter, luminescence; % of 3 µM dafachronic acid response | activation, % at 6.8 µM | 370,000 compounds, 1% hits;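 active = activation above the mean over all tested compounds plus 3 SD, cut at about 0.9% in these data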;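 note: 0% = DMSO-only wells and 100% = 3 µM delta7-dafachronic acid wells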
hcDAF-12 act: activators of H. contortus DAF-12 nuclear receptor. HEK293 hcDAF-12 lit1-tk-luc reporter, luminescence; 0% DMSO, 100% Δ7-dafachronic acid. activation, % at 6.8 µM. 370,000 compounds, 1.4% hits;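 active = activation above the mean of all tested compounds plus 3 SD, cut at about 5.5% in these data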;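 note: 100% = response to 3 µM Δ7-dafachronic acid high control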
hgDAF-12 ag: agonists of H. glycines DAF-12 nuclear receptor. 370,000 compounds, 1.8% hits. activation, % at 6.8 µM. HEK293 GAL4-hgDAF12 UAS-luciferase reporter, agonist luminescence; normalized to butyrate control;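 active = activation above a cutoff set at the mean of all screened compounds plus 3 SD, cut at about 10% in these data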;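 note: 0% = DMSO wells and 100% = sodium butyrate wells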
An asterisk follows results filed as active; . = no result given. Shown are actives, neighbours in structure and some others; about 4.1% of the full set was active somewhere.

SMILES	DAX1 inh-1	DAX1 inh-2	ssDAF12 agonist	hcDAF-12 act	hgDAF-12 ag
c1ccc(-c2nn(Cc3ncco3)c3ccccc23)cc1	.	.	-1	2	-4
CCN(C[C@H]1N[C@@](Cc2ccccc2)(C(=O)OC)[C@H]2C(=O)N(C)C(=O)[C@@H]12)C(=O)C1CCCCC1	-1	0	-1	0	1
O=C(NC(=S)Nc1cccc(O)c1)c1ccco1	1	4	1.7*	0	10
C[C@H]1C2CC(OC(=O)Nc3cccc(C(F)(F)F)c3)C(C2)[C@H]2CCCCN21 (some centres not stated)	0	.	-1	0	-2
COc1cccc(C(=O)OCC(=O)Nc2nnc(-c3ccccc3)o2)c1	1	5.3*	-1	1	3
O=c1[nH]c(NCCO)nc2c1C1(CCCC1)Cc1ccccc1-2	0	1	-1	-1	0
Cc1cc(C(=O)COC(=O)c2ccc(Cl)c(S(N)(=O)=O)c2)c(C)n1CC1CCCO1 (configuration not stated)	-1	4.6*	-1	-2	-4
CCOC(=O)c1ccc(NC(=S)NC(=O)COc2ccccc2)cc1	-3	0	-3	-7	-10
COc1cc2c(cc1NC(=O)C(C)OC(=O)c1ccc(S(=O)(=O)Nc3ccccc3Cl)cc1)oc1ccccc12 (configuration not stated)	-1	1	1	5.8*	1
O=C(NC1CCCC1)C(c1ccc(F)cc1)N(C(=O)c1csnn1)C1CCCC1 (configuration not stated)	0	5.9*	-1	-2	1
COc1ccc(/C=C2\SC(=S)N(CCCC(=O)Nc3ccccc3C(=O)O)C2=O)cc1OC	0	1	-1	6.3*	0
CCCC(=O)N1CCC[C@]2(CC[C@@H](CCC(C)=O)O2)C1	2	.	-1	0	-1
CS(=O)(=O)Nc1ccc(C(=O)NCCSCc2ccccc2)cc1	1	5.4*	-2	-1	-1
C=CCNC(=S)NNc1nc2c(c(=O)[nH]1)C1(CCCCC1)Cc1ccccc1-2	1	4.4*	-1	-1	2
COc1ccc(-c2cc(-c3nnc(SCc4cccc5ccccc45)n3N)[nH]n2)cc1	-1	.	-2	-6	0
CCOC(=O)c1ccc(NC(=O)c2ccccc2[N+](=O)[O-])cc1	1	0	-1	-2	9
CC(C)(C)[C@@H]1/C(=C/C2CC2)N2C(=O)C[C@@H](c3ccccc3)N=C2N1Cc1ccc2c(c1)OCO2	.	.	-2	-2	-1
c1ccc2nc3c(nc2c1)OCC1CCCCN31 (configuration not stated)	1	4	1	6.2*	8
CCC(C)C(NC(=O)c1ccccc1NC(=O)c1ccc(OC)cc1)C(=O)NCCCn1ccnc1 (configuration not stated)	0	0	0	-2	2
CC1CCCCN1C(=O)c1cc(-c2ccc3c(c2)OCO3)on1 (configuration not stated)	2	3	0	5	11*
O=C(Nc1ccc(NC(=O)C23CC4CC(CC(C4)C2)C3)cn1)c1ccco1	1	3	1	3	11*
COC(=O)[C@H](CC(C)C)N(Cc1cn(CC2CCCCC2)nn1)S(=O)(=O)c1ccccc1Br	-2	.	-1	-2	0
O=C(/C=C/c1ccc2c(c1)OCCO2)c1ccccc1	1	.	-1	4	11*
COc1ccccc1CC(=O)Nc1ccc([N+](=O)[O-])cc1O	0	5.9*	0	1	-1
NC(=O)c1ccccc1NC(=O)/C=C/c1ccc(Cl)cc1	1	-1	0	2	13*
SMILES	DAX1 inh-1	DAX1 inh-2	ssDAF12 agonist	hcDAF-12 act	hgDAF-12 ag
Nc1cccc(N=[N+]([O-])c2cccc(N)c2)c1	1	0	0	0	11*
CCOc1ccc(N/C(N)=N/c2nc(CSc3nnnn3-c3ccccc3)cc(=O)[nH]2)cc1	1	0	-1	0	0
COc1ccc(NC(=O)Nc2ccc3[nH]ccc3c2)cc1	3	.	0	3	8
COc1ccc(NC(=O)c2cc(F)cc(F)c2)cc1Cl	1	0	-1	-1	8
Cc1ccc2[nH]c3c(=O)n(CCCN4CCOCC4)cnc3c2c1	0	1	0	-2	-1
NC(=O)N/N=C/c1sc(N2CCCCC2)nc1-c1cccs1	-2	-2	-1	0	12*
Cc1cc2cc(OCC(=O)O)ccc2n1C	0	-1	-1	-1	-1
C[C@H]1CN([C@@H](C)CO)C(=O)CCCn2nncc2CO[C@@H]1CN(C)S(=O)(=O)c1ccc(-n2cccn2)cc1	0	1	-1	0	-1
O=C(c1sccc1Cl)N1CCC(n2nnc3ncccc32)CC1	1	.	-2	-2	-1
CCCN1CCS(=O)(=O)N(Cc2cn(CC(=O)OCC)nn2)C(C(=O)OC)C1 (configuration not stated)	0	.	-2	-2	-2
CNC(=S)N/N=C/c1c(C(=O)OC)cnn1-c1ccc(Cl)cc1	.	.	-2	-2	-4
CSc1ccc(/C=C/C(=O)c2c(O)cc(C)oc2=O)cc1	1	6.6*	0	4	7
CC(=O)[C@@H]1[C@@H](C(=O)c2ccc(F)cc2)[C@]2(C(=O)Nc3ccccc32)[C@H]2C=Cc3cc(F)ccc3N12	0	-1	1.5*	3	-1
COc1cccc(N2CCN(C(=O)c3ccc(CSc4nc5ccncc5[nH]4)cc3)CC2)c1	-3	-3	-1	-4	-5
NS(=O)(=O)c1ccc(NC(=O)CSC2CCCCC2)cc1	1	0	-1	-1	2
Cc1ccc(COc2ccc3c(c2)OCO3)cc1	1	1	0	1	10
C[C@@H]1CN([C@H](C)CO)C(=O)CCCn2cc(nn2)CO[C@H]1CN(C)C(=O)Nc1cccc(Oc2ccccn2)c1	0	6.3*	-1	-1	0
Cc1c(Cc2ccccc2)c(=O)oc2cc(OC(C)C(=O)NCC3CCC(C(=O)O)CC3)c(Cl)cc12 (configuration not stated)	0	4.6*	-2	-2	0
O=C(CN1CCN(S(=O)(=O)c2ccc(Br)cc2)CC1)c1ccc(O)c(O)c1	0	1	-1	5.9*	1
O=C(N/N=C\c1ccc2c(c1)OCO2)c1cncc(Br)c1	0	-1	-1	-1	2
Cc1ccc(N/N=C(\C#N)C(=O)c2ccsc2)cc1	0	0	-1	0	2
COc1ccccc1C(=O)NC(=O)COC(=O)/C(=C/c1ccccc1)NC(C)=O	1	0	-1	0	3
C=CCCC(=O)N1C[C@H]2CCN(C)[C@H]2C[C@H]1c1ccccc1Br	1	.	-1	1	5
Cc1cccc(N(C(=O)CCC(=O)Nc2cc(C)on2)C(C(=O)NC2CCCC2)c2ccc(C)o2)c1 (configuration not stated)	1	-1	2.2*	-1	4
Cc1cc(NC(=O)C(C)C)n(-c2nc3ccccc3s2)n1	1	0	0.9*	6	3
CN1C2=N[C@H](c3ccccc3Br)CC(=O)N2/C(=C\c2ccccc2)[C@@H]1c1ccccc1	.	.	-1	2	-2
